Results filed as inconclusive are left out. Unmarked numbers belong to inactive results. Calls come from the whole dose curve; as a rule, active = well fitted cell-killing curve with a large enough effect in the repeat runs; inconclusive = weak or mixed curves, or effect the other way; inactive = flat fitted curve, though single readings scatter.
Test: qHTS assay to identify small molecule antagonists of the retinoid acid receptor (RAR) signaling pathway - cell viability counter screen (AID 1159551); note: nearly all actives have a fitted effect of over 35% in size
Details: C3RL4 cells viability, ATP luminescence (CellTiter-Glo), 6 h; series mostly up to 92.4 µM; activity change, negative = cytotoxicity: at the top concentration
From the text: U.S. Tox21 Program National Center for Advancing Translational Sciences [NCATS] NIH Chemical Genomics Center [NCGC] U.S. Environmental Protection Agency [EPA] National Institutes of Environmental Health Sciences [NIEHS] National Toxicology Program [NTP] U.S. Food and Drug Administration [FDA] Tox21 Assay Overview: All-trans Retinoic acid (atRA) is the potent natural metabolite of retinol and plays an important role in normal embryonic development and maintenance of cellular phenotype in adult animals. atRA is the activating ligand for the retinoic acid receptors (RARs) which form heterodimers with retinoid X receptors (RXRs) on the retinoic acid response element (RARE). Through activation of the RAR/RXRs nuclear receptors, atRA regulates the transcription of a large number of protein-coding genes and regulatory RNAs. Intracellular levels of atRA are controlled by the retinol signaling pathway (RSP) that regulates the biosynthesis and catabolism of atRA to maintain physiological levels. Chemicals that interfere with the RSP can cause abnormal intracellular levels of atRA and therefore are potential developmental toxicants. To assess compounds for the potential adverse effect on embryonic development through interfering with retinol signaling, a cell-based RARE luciferase reporter gene assay was used. C3RL4 cell line (OARSA/CFSAN/FDA, Laurel, MD) was used to screen Tox21 10K compound library for identifying inhibitors of the RSP. Also cytotoxicity was assessed by determining the viability of cells based on the quantitation of ATP.
Tox21 Assay Protocol Summary: C3RL4 cells were seeded at 1,000/well in 4 uL of assay medium into white solid 1,536-well tissue culture plates (Greiner Bio-One North America Inc. Monroe, NC) using a Multidrop Combi (Thermo Scientific, Waltham, MA) dispenser. After incubation at 37 C and 5% CO2 for an overnight, 23 nL of compounds dissolved in DMSO, positive control or DMSO only were transferred by a Pintool station (Kalypsys, San Diego, CA). One ul of 1 uM (final concentration) of Retinol was added right after the compound addition by using a Flying Reagent Dispenser (FRD) (Aurora Discovery, San Diego, CA). After 6 hr incubation at 37 C and 5% CO2, 5 uL of CellTiter-Glo reagent (Promega Corporation, Madison, WI) was added to each assay plate using an FRD. Luminescence was quantified on a ViewLux plate reader (PerkinElmer, Waltham, MA) after 30 min incubation at room temperature.
% is set by controls: 0 for no effect and ±100 for the full control effect.

Point of comparison: `O=C(O)c1ccc(OCCN2CCCCC2)cc1`, “activity change, negative = cytotoxicity” value -0.0492% [at 42.5 µM]. Against it:
- CN=C(NC#N)NCCSCc1csc(N=C(N)N)n1 — higher, 2.05% [at 42.5 µM]
- CC(=O)Nc1ncc([N+](=O)[O-])s1 — lower, -0.115% [at 42.5 µM]
- CC(=O)OC[C@H]1O[C@@H](OC(C)=O)[C@H](OC(C)=O)[C@@H]1OC(C)=O — higher, 0.611% [at 42.5 µM]
- CCNC(=O)/C=C/c1cccc(Br)c1 — lower, -0.249% [at 42.5 µM]
- Cc1ccccc1C(=O)N1CC/C(=N\OS(=O)(=O)O)c2ccc(Cl)cc21 — lower, -0.505% [at 42.5 µM]
- O=C(Oc1ccccc1C(=O)O)c1ccccc1O — higher, 5.43% [at 42.5 µM]
- CC(C)(CO)[C@@H](O)C(=O)NCCCO — higher, 4.38% [at 42.5 µM]
- C=CCOCC(CO)(COCC=C)COCC=C — lower, -0.3% [at 42.5 µM]
- O=P(O)(O)OCC(O)CO (stereo not given) — higher, 5.59% [at 42.5 µM]
- Cc1c(C(C)C)c(=O)n(-c2ccccc2)n1C — higher, 2.36% [at 42.5 µM]
- O=C(O)CCNC(=O)c1ccccc1 — higher, 3.66% [at 42.5 µM]
- COc1ccc(NS(=O)(=O)c2ccc(N)cc2)nn1 — higher, 0.764% [at 42.5 µM]
- Cc1nc(C)nc(N2C[C@@H](C)N(c3ccnc([C@@H](C)O)n3)[C@@H](C)C2)n1 — higher, 3.92% [at 42.5 µM]
- C1CCN2C[C@@H]3C[C@@H](CN4CCCC[C@@H]34)[C@H]2C1 — lower, -0.405% [at 42.5 µM]
- Cn1c(=O)c2c(ncn2CC2OCCO2)n(C)c1=O — higher, 2.34% [at 42.5 µM]
- Cc1nc2n(c(=O)c1CCN1CCC(C(=O)c3ccc(F)cc3)CC1)CCS2 — higher, 0.0101% [at 42.5 µM]
- NCCc1ccn[nH]1 — higher, -0.0043% [at 42.5 µM]

Point of comparison: `Cc1ccccc1OCC1CO1` (stereo not given), “activity change, negative = cytotoxicity” value -0.77%. Against it:
- Nc1cc(S(=O)(=O)O)ccc1S(=O)(=O)O — lower, -1.07%
- COC(/C=C(\C)CCC=C(C)C)OC — higher, 0.921%
- CCN(CCC#N)c1ccccc1 — higher, -0.26%
- CCCCCCCC/C=C\CCCCCCCC(=O)OC[C@@H](O)[C@H]1OC[C@H](O)[C@H]1O — higher, 4.93%
- OC[C@@H](O)[C@H](O)[C@@H](O)[C@@H](O)CO — higher, 1.6%
- COC(OC)C(C)c1ccccc1 (stereo not given) — higher, 2.31%
- O=S(=O)(O)CCO — higher, 0.879%
- CC(=O)/C=C/c1ccco1 — lower, -0.858%
- CCCO — higher, 1.97%
- COc1cc(C=O)ccc1OC(=O)C(C)C — higher, 2.83%
- C[CH2][Ge]([Cl])([CH2]C)[CH2]C — higher, 6.1%
- CC(C)CCCC(C)CC=O (stereo not given) — higher, 4.62%
- CCC1COC(=O)O1 (stereo not given) — higher, 2.21%
- SCCSCCS — lower, -1.24%
- CCCCCC1CCCC(=O)O1 (stereo not given) — higher, 4.93%
- CCCCCCCCCCCCOC(C)=O — higher, 0.586%
- CCCCCCCCCCC — higher, -0.0754%
- CCOC(=O)CC#N — lower, -2.57%
- OCCCCCCCl — higher, 12.1%
- CCCCC/C=C/CC(=O)OC — higher, -0.472%

In the case of `Nc1c(NC/C=C\COc2cc(CN3CCCCC3)ccn2)c(=O)c1=O`, the activity change, negative = cytotoxicity is reported as 3.28% [at 19 µM].

Source: PubChem BioAssay (Tox21)
